The values that follow come from publication PMC8384837, “Expanding the binding specificity for RNA recognition by a PUF domain”.

Changes are numbered by the printed parent chain.

Experiment in all cases: yeast three-hybrid, YBZ-1, SC-Leu-His + 0.5 mM 3-AT, 4 days
Common to all, as to conditions: tags: N-Gal4 AD-HA kept; label: inside an RPR1-promoter hybrid RNA with tandem MS2 sites; ssRNA

One experiment concerns the target PUM1 PUF domain R5-NDI (Homo sapiens, UniProt Q14671 828-1176, C1007N;R1008D;Q1011I). The gist of the method:
(§1)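 Pumilio-1 PUF domain libraries, randomized (NNK) at the three base-contacting residues of each repeat, were co-expressed with matching RNA elements from a centromeric plasmid in strain YBZ-1 (LexA–MS2 coat fusion, HIS3 reporter). Transformants were plated on SC-Leu (input) and SC-Leu-His + 0.5 mM 3-AT (selection) for four days, and repeat regions were PCR-amplified and Illumina-sequenced. The interaction score is the log2 change in variant frequency from input to selection, with pseudocount 1 where absent.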

The next experiment deals with PUM1 PUF domain R5-KYF (Homo sapiens, UniProt Q14671 828-1176, C1007K;R1008Y;Q1011F). The gist of the method:
as §1

In another experiment the target is PUM1 PUF domain R5-SNR (Homo sapiens, UniProt Q14671 828-1176, C1007S;R1008N;Q1011R). The gist of the method: as §1
The target in the next experiment is PUM1 PUF domain R5-DQR (Homo sapiens, UniProt Q14671 828-1176, C1007D;R1008Q;Q1011R). The gist of the method: as §1
A further experiment addresses PUM1 PUF domain R5-HRP (Homo sapiens, UniProt Q14671 828-1176, C1007H;Q1011P). The gist of the method:
as §1

The next experiment deals with T1, PUM1 PUF domain R6-TYE (Homo sapiens, UniProt Q14671 828-1176, N1043T;Q1047E).
T1 sequence: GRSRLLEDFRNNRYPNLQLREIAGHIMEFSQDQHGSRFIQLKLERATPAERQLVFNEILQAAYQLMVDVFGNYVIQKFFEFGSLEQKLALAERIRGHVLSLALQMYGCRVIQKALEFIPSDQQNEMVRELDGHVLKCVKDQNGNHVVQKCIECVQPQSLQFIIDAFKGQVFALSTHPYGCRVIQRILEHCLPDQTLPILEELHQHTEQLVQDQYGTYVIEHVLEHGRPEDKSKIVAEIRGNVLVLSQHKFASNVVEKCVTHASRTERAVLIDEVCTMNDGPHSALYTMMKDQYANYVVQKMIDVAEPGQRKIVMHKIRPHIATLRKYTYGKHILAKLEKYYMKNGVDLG
The procedure, abridged:
as §1

The next experiment deals with T2, PUM1 PUF domain R6-TWL (Homo sapiens, UniProt Q14671 828-1176, N1043T;Y1044W;Q1047L).
T2 sequence: T1 sequence with Y217W, E220L
The procedure, abridged: as §1

The next experiment addresses T3, PUM1 PUF domain R6-LYC (Homo sapiens, UniProt Q14671 828-1176, N1043L;Q1047C).
T3 sequence: T1 sequence with T216L, E220C
The procedure, abridged:
as §1

A further experiment has as its target PUM1 PUF domain R3-ARC (Homo sapiens, UniProt Q14671 828-1176, C935A;Q939C). The gist of the method:
as §1

The next experiment addresses PUM1 PUF domain R3-GVE (Homo sapiens, UniProt Q14671 828-1176, C935G;R936V;Q939E). The procedure, abridged: as §1
The next experiment deals with PUM1 PUF domain R3-TWG (Homo sapiens, UniProt Q14671 828-1176, C935T;R936W;Q939G). The gist of the method: as §1
A further experiment concerns the target PUM1 PUF domain R8-QWN (Homo sapiens, UniProt Q14671 828-1176, N1122Q;Y1123W;Q1126N). The procedure, abridged:
as §1

The next experiment has as its target PUM1 PUF domain R8-KRA (Homo sapiens, UniProt Q14671 828-1176, N1122K;Y1123R;Q1126A). The procedure, abridged:
as §1

Another experiment deals with PUM1 PUF domain R8-FHK (Homo sapiens, UniProt Q14671 828-1176, N1122F;Y1123H;Q1126K). The procedure, abridged: as §1
In a further experiment the target is PUM1 PUF domain R8-LWK (Homo sapiens, UniProt Q14671 828-1176, N1122L;Y1123W;Q1126K). The procedure, abridged:
as §1

The target in a further experiment is PUM1 PUF domain R3-GFF (Homo sapiens, UniProt Q14671 828-1176, C935G;R936F;Q939F). The gist of the method: as §1
A further experiment deals with PUM1 PUF domain R1-GRS (Homo sapiens, UniProt Q14671 828-1176, S863G;Q867S). The procedure, abridged: as §1
In another experiment the target is PUM1 PUF domain R1-KSS (Homo sapiens, UniProt Q14671 828-1176, S863K;R864S;Q867S). The procedure, abridged:
as §1

Another experiment addresses PUM1 PUF domain R5-QRW (Homo sapiens, UniProt Q14671 828-1176, C1007Q;Q1011W). The gist of the method: as §1
The target in the next experiment is PUM1 PUF domain R7-EFG (Homo sapiens, UniProt Q14671 828-1176, S1079E;N1080F;E1083G). The procedure, abridged: as §1

“GGCUAGAACUAGUGGAUCCCCCGGCGCCCGGCGGCUCGAGCCCGGGUAAGUGUUAAUAGUCUGCAUGCCGCCGGGCGCCAUGCCUGCAGGUCGACUCUAGAAAACAUG”: the binding signal with PUM1 PUF domain R5-NDI is 3.04 log2 enrichment (interaction score); in the experiment with PUM1 PUF domain R5-KYF, 3.92 log2 enrichment (interaction score); with PUM1 PUF domain R5-SNR, 4.01 log2 enrichment (interaction score); with PUM1 PUF domain R5-DQR it was 1.66 log2 enrichment (interaction score); with PUM1 PUF domain R5-HRP it was 3.28 log2 enrichment (interaction score).

On to “GGCUAGAACUAGUGGAUCCCCCGGCGCCCGGCGGCUCGAGCCCGGGUAAGUGAAAAUAGUCUGCAUGCCGCCGGGCGCCAUGCCUGCAGGUCGACUCUAGAAAACAUG”, for which the results for the binding signal in the experiment with PUM1 PUF domain R6-TYE, in the experiment with PUM1 PUF domain R6-TWL and with PUM1 PUF domain R6-LYC were 3.51 log2 enrichment (interaction score), 5.21 log2 enrichment (interaction score) and 3.19 log2 enrichment (interaction score), respectively.

For “GGCUAGAACUAGUGGAUCCCCCGGCGCCCGGCGGCUCGAGCCCGGGUAAGUGUAAGUAGUCUGCAUGCCGCCGGGCGCCAUGCCUGCAGGUCGACUCUAGAAAACAUG”, the binding signal is 0.43 log2 enrichment (interaction score) with PUM1 PUF domain R3-ARC, 3.97 log2 enrichment (interaction score) with PUM1 PUF domain R3-GVE and 4.61 log2 enrichment (interaction score) with PUM1 PUF domain R3-TWG.

As for “GGCUAGAACUAGUGGAUCCCCCGGCGCCCGGCGGCUCGAGCCCGGGUAAGCGUAAAUAGUCUGCAUGCCGCCGGGCGCCAUGCCUGCAGGUCGACUCUAGAAAACAUG”, the binding signal in the experiment with PUM1 PUF domain R8-QWN is 3.25 log2 enrichment (interaction score); with PUM1 PUF domain R8-KRA it was 2.55 log2 enrichment (interaction score); in the experiment with PUM1 PUF domain R8-FHK it was 3.34 log2 enrichment (interaction score).

As to “GGCUAGAACUAGUGGAUCCCCCGGCGCCCGGCGGCUCGAGCCCGGGUAAGUGUAAAUAGUCUGCAUGCCGCCGGGCGCCAUGCCUGCAGGUCGACUCUAGAAAACAUG”, the binding signal in the experiment with PUM1 PUF domain R8-LWK was 4.16 log2 enrichment (interaction score); with PUM1 PUF domain R6-TWL, 0.99 log2 enrichment (interaction score); in the experiment with PUM1 PUF domain R3-ARC, 3.8 log2 enrichment (interaction score); with PUM1 PUF domain R8-KRA, 1.2 log2 enrichment (interaction score); in the experiment with PUM1 PUF domain R3-GFF, 5.53 log2 enrichment (interaction score); with PUM1 PUF domain R6-LYC, 3.91 log2 enrichment (interaction score).

For the sequence “GGCUAGAACUAGUGGAUCCCCCGGCGCCCGGCGGCUCGAGCCCGGGUAAGUGUAAAUCGUCUGCAUGCCGCCGGGCGCCAUGCCUGCAGGUCGACUCUAGAAAACAUG”, the figures for the binding signal with PUM1 PUF domain R1-GRS and with PUM1 PUF domain R1-KSS were 2.75 log2 enrichment (interaction score) and 4.09 log2 enrichment (interaction score), respectively.

Regarding “GGCUAGAACUAGUGGAUCCCCCGGCGCCCGGCGGCUCGAGCCCGGGUAAGUGUCAAUAGUCUGCAUGCCGCCGGGCGCCAUGCCUGCAGGUCGACUCUAGAAAACAUG”, the binding signal is 6.17 log2 enrichment (interaction score) with PUM1 PUF domain R5-SNR, 3.91 log2 enrichment (interaction score) in the experiment with PUM1 PUF domain R5-DQR, 0.43 log2 enrichment (interaction score) in the experiment with PUM1 PUF domain R5-QRW and 1.78 log2 enrichment (interaction score) with PUM1 PUF domain R5-HRP.

“GGCUAGAACUAGUGGAUCCCCCGGCGCCCGGCGGCUCGAGCCCGGGUAAGUCUAAAUAGUCUGCAUGCCGCCGGGCGCCAUGCCUGCAGGUCGACUCUAGAAAACAUG”: in the experiment with PUM1 PUF domain R7-EFG, the binding signal is 3.46 log2 enrichment (interaction score).

As for “GGCUAGAACUAGUGGAUCCCCCGGCGCCCGGCGGCUCGAGCCCGGGUAAGUGUAAUUAGUCUGCAUGCCGCCGGGCGCCAUGCCUGCAGGUCGACUCUAGAAAACAUG”, the binding signal is 1.82 log2 enrichment (interaction score) with PUM1 PUF domain R3-ARC and 0.73 log2 enrichment (interaction score) with PUM1 PUF domain R3-TWG.

As to “GGCUAGAACUAGUGGAUCCCCCGGCGCCCGGCGGCUCGAGCCCGGGUAAGUGUGAAUAGUCUGCAUGCCGCCGGGCGCCAUGCCUGCAGGUCGACUCUAGAAAACAUG”, the binding signal in the experiment with PUM1 PUF domain R5-QRW was 4.36 log2 enrichment (interaction score).
